Anthrax LF inh2 = anthrax lethal factor protease inhibition; P15917; inhibition, % at 10 µM; multiplex microsphere protease cleavage assay, LF; 0.12% of 360,000 active; further: plate controls were buffer without enzyme for full effect and enzyme alone for no effect
Target sequence (P15917 whole entry, looked up): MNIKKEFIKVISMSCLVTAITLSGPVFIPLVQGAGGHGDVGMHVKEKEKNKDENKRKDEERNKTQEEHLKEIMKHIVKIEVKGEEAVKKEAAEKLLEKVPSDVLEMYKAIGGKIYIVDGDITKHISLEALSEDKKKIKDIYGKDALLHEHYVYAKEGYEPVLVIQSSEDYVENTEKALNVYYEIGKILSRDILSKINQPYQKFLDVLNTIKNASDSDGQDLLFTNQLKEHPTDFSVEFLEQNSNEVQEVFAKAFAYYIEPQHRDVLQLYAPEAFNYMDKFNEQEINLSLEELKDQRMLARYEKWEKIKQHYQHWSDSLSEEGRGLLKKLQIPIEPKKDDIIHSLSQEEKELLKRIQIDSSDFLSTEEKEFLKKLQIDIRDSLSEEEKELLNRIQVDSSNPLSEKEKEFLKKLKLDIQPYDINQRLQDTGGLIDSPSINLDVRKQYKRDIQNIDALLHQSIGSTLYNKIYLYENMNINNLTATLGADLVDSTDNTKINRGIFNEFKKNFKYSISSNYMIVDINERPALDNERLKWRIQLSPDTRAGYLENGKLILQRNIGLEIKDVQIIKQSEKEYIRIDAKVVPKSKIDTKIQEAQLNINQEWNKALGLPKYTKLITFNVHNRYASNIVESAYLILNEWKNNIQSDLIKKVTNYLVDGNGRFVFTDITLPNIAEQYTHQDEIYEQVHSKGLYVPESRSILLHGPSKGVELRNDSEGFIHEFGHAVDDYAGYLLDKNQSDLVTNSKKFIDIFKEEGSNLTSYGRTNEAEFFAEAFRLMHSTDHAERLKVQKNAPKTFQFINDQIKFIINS
BoNT-F LC inh = inhibitors of Botulinum neurotoxin F light chain protease. inhibition, % at 10 µM. 0.22% of 360,000 active. Multiplex microsphere protease cleavage assay, flow cytometry; in the data active means inhibition above about 35%, passing the limit was not always enough; inconclusive means no clear call, values can overlap the other calls; further: plate controls were buffer without enzyme for full effect and enzyme alone for no effect
BoNT-A LC inh2 = BoNT A light chain protease inhibition; multiplex microsphere protease substrate cleavage, flow cytometry; inhibition, % at 10 µM; 0.17% of 360,000 active; further: plate controls were buffer without enzyme for full effect and enzyme alone for no effect
MazEF act = activators of E. coli MazEF toxin-antitoxin RNase; P0AE70; FAM/BHQ RNA-DNA oligo cleavage fluorescence, 5 h; activation, % at 20 µM; 0.32% of 350,000 active; in the data active means activation above about 50%
Bead autofluor = flagged as autofluorescent in microsphere protease counterscreen; AID 624483; compound autofluorescence counterscreen, microsphere flow cytometry; stronger effect = higher value; 3.1% of 360,000 active; fluorescence intensity (no concentration beside the values); in the data active means fluorescence intensity above about 16000; inconclusive means no clear call, values can overlap the other calls
An asterisk follows results filed as active; ? = inconclusive; nt = no result given. Compounds with a hit are over-represented: about 3.7% of the library has one in this group of screens. Unless noted, no stated cut-off is given here; in the data, active means inhibition above about 30%; inconclusive means no clear call, values can overlap the other calls; inactive means below that.

SMILES	Anthrax LF inh2	BoNT-F LC inh	BoNT-A LC inh2	MazEF act	Bead autofluor
CC(C)(C)c1ccc(-c2nc(C=O)c3ccccn23)cc1	21	21	?	5	18863*
O=C(CCC1COc2ccccc2O1)NC1CCCCC1 (stereo not given)	0	2	0	9	23549*
Cc1cc(C)cc(NC(=O)CCNS(=O)(=O)c2ccc3c(c2)oc(=O)n3C)c1	-8	14	?	-9	12998
C/C(=N\NC(=O)c1ccc(Cl)c(Cl)c1)c1ccccn1	-4	37*	11	-1	3592
N=c1c(S(=O)(=O)c2ccccc2)cc2c(=O)n3ccccc3nc2n1CCCN1CCOCC1	-8	0	1	28	3900
COc1cc2c(cc1OC)CN(C1CCC(C(C)(C)C)CC1)CC2 (stereo not given)	8	3	2	-5	3418
COc1ccc(C(=O)O)cc1S(=O)(=O)Nc1ccc2cn[nH]c2c1	-2	3	0	-14	3473
O=C(Nc1ccccc1)N1CC=C(c2ccc(F)cc2)CC1	-2	-1	0	-6	2369
CCOC(=O)C1=CCN(S(=O)(=O)c2ccc(C)cc2)C1c1ccc(Cl)c(Cl)c1 (stereo not given)	4	2	0	nt	6314
Cn1c(SCc2nc(-c3ccccc3)no2)nnc1-c1ccco1	6	?	1	-1	4228
Cc1[nH]c(=O)[nH]c1C(=O)CCCCC(=O)OCC(=O)Nc1ccccn1	-1	70*	9	15	4438
COc1ccc(-c2cc(=O)oc3cc(OCc4nn[nH]n4)ccc23)cc1	-3	-2	0	-2	16695*
Cc1c(N=Cc2ccc(-c3ccc(Cl)cc3)o2)c(=O)n(-c2ccccc2)n1C	-5	-12	-1	2	2587
Cc1ccccc1NC(=O)Cn1c(=O)n(C)c2ccccc21	-2	-1	-1	3	21084*
Cc1cc(Br)cn2ccnc12	0	-4	-4	4	22557*
COc1ccccc1S(=O)(=O)N(C)C[C@H]1OCc2cnnn2CCCC(=O)N([C@@H](C)CO)C[C@@H]1C	-5	-10	-1	2	3699
CCN1CCN(Cc2ccc(OCc3ccccc3)cc2)CC1	-7	3	4	-15	20089*
CC(=O)O/N=C/c1c(N2CCOCC2)n(C)c2ccccc12	-6	-1	-2	4	23889*
Cn1c(C(=O)Nc2ccc3c(c2)OCO3)cc2sccc21	-4	-20	1	10	11702
COc1cccc(N2CCc3c(C)nc4ccc(Cl)cc4c32)c1	5	-8	-1	21	3742
Cc1csc(Sc2nc3c(c(=O)[nH]c(=O)n3C)n2Cc2ccccc2Cl)n1	-7	5	1	-8	5276
Cn1cc(Cl)c(C(=O)N/N=C/c2ccc3c4c(cccc24)CC3)n1	0	1	3	68*	4230
CCN(CC)CCNC(=O)/C(=N\O)c1ccccn1	-5	-3	0	7	3970
COC(=O)c1ccc2c(=O)n(CCO)c(=S)[nH]c2c1	2	4	0	-2	8136
Cc1ccc2cc(CN(CC3CCCO3)C(=O)Nc3ccccc3F)c3nnnn3c2c1 (stereo not given)	0	-5	0	-6	2001
SMILES	Anthrax LF inh2	BoNT-F LC inh	BoNT-A LC inh2	MazEF act	Bead autofluor
CC(C)c1ccc(-c2nnn(CCC(=O)O)n2)cc1	-2	0	0	1	16264*
COC(=O)c1ccccc1NC(=O)CN1CCC(NC(=O)c2ccccc2C)CC1	1	-4	0	7	16191*
CCCCn1c(=O)[nH]c(=O)c2c1nc(-c1ccc(OC(F)F)c(OC)c1)n2C	-2	3	1	71*	5569
COCCCn1c(SCc2cc(=O)[nH]c3ccccc23)nnc1-c1ccco1	-5	-26	-2	1	4235
O=C(CSc1ncn[nH]1)N(C1CCCCC1)C1CCCCC1	2	-3	-1	-3	20145*
COc1ccc(OC)c(C2=NOC(C(=O)Nc3cccc(C(C)=O)c3)C2)c1 (stereo not given)	0	2	0	0	23110*
COc1cnn(-c2cccc(Cl)c2)c(=O)c1Cl	4	6	0	-4	4293
CCCCNC(=O)c1c(C)cc(=O)oc1C	-1	0	2	-3	22316*
CCn1c(SCC(=O)NCc2ccccc2)nnc1-c1c[nH]c2ccccc12	-7	-2	1	4	22868*
Cc1cccc(N=Nc2c(O)[nH]c3ccc(Br)cc23)c1	0	-1	1	-58	3888
Cc1cc(NC(=O)Cn2nnc3sc4c(c3c2=O)CCCC4)no1	-5	-6	-4	-3	17027*
COc1cc(NC(=O)COc2ccccc2)ccc1NC(=O)c1ccco1	-10	-21	-1	12	3835
CCOc1cc(NC(=S)Nc2cccc(OC)c2)c(OCC)cc1NC(=O)C1CC1	-2	-3	-1	9	23099*
COc1ccc(N(C)S(=O)(=O)c2cccc(C(=O)OCC(=O)Nc3cc(C)ccc3OC)c2)cc1	-8	2	0	-6	3676
CCN(CC(=O)Nc1ccc2c(c1)OCCO2)C(=O)c1ccc(CS(C)(=O)=O)cc1	1	-2	0	7	2976
CCOC(=O)c1[nH]c(C)c(C(=O)Nc2ccc(C)c(Cl)c2)c1C	-1	-2	-2	-2	21453*
Cc1ccc(S(=O)(=O)N(C)C)cc1NC(=O)C(C)OC(=O)CC1CC2CCC1C2 (stereo not given)	0	-3	1	0	2877
CN(CC(=O)Nc1cccc(F)c1)C(=O)c1ccc(N2CCCC2)c([N+](=O)[O-])c1	1	0	3	3	5619
CCOc1ccc(NC(=O)Nc2cc(C)ccc2F)cc1	-5	2	1	8	16132*
CC(=O)Nc1cccc(-c2cc(NC(C)=O)c3ncc(-c4ccc(C(C)=O)cc4)n3c2)c1	3	2	0	nt	2828
